Source: PubChem (National Center for Advancing Translational Sciences (NCATS))
An excerpt weighted towards active compounds, which were near 11% of everything screened.
Tau ThT inhib = blocks human tau fibril formation measured by thioflavin T; Potency, µM (titrated, usually from 57.4 µM), inactives show top-dose activity, negative = inhibition, most hits filed as inhibitors; recombinant tau K18 P301L, heparin-induced fibrillization, ThT fluorescence; 2.1% of 270,000 active; AID 1460; also: potency is read from the fitted curve at half-maximal effect; nearly all actives have a fitted effect of over 55% in size
Target sequence (P10636 561-689 P618L limits assumed): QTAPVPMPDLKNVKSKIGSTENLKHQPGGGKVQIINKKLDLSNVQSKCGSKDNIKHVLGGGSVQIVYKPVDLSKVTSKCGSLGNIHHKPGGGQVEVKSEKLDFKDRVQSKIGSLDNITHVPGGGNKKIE
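Using a mix of unlabeled (15 uM) and Alexa 594-labeled (0.24 uM) tau K18 P301L, heparin-triggered fibrillization over 6 hr at 37 C was scored by ThT fluorescence.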
FBPA coupling cs = counter-screen for Giardia aldolase inhibitors: coupling enzyme system; 0.67% of 290,000 active; coupling enzyme system counterscreen, AmpLite Red fluorescence; activity change, negative = inhibition, % at 58.2 µM, hits read low; in the data active = activity change below about -30%
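Fluorescence at 525 nm excitation and 598 nm emission measured inhibition of the coupled detection system without aldolase. Compounds (at 57.5 uM final) were preincubated 10 min at room temperature with coupling enzyme reagent before a 20 min substrate/AmpLite Red step.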
Sfp PPTase inh = blocks B. subtilis Sfp PPTase activity; Q9F4F7; Biochemical Sfp PPTase activity, qHTS; Potency, µM, inactives show largest response in the series, negative = inhibition, most hits filed as inhibitors; 3.5% of 310,000 active;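 also: the enzyme is Sfp with the accession as filed and its product quenches rhodamine fluorescence; potency is read from the fitted curve at half-maximal effect; 0% = enzyme reaction without inhibitor and -100% = no enzyme wells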
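Fluorescence-quenching assay: 15 nM Sfp-PPTase preincubated 15 min at room temperature with compound, then 5 uM rhodamine-CoA and 12.5 uM BHQ-2-labelled YbbR peptide added. Fluorescence (ex 525/em 598 nm) read at start and after 30 min; difference gives rate.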
Tau fluor cs = counter-screen for tau fibril formation inhibitors; tau K18 P301L (four-repeat tau fragment) Alexa594 fluorescence, heparin fibrillization; Potency, µM (titrated, usually from 57.7 µM), for the others: at the highest dose activity change, negative = decrease; 0.93% of 280,000 active; also: potency is read from the fitted curve at half-maximal effect; nearly all actives have a fitted effect of over 55% in size
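Human K18 P301L tau (15 uM unlabeled plus 0.24 uM Alexa 594-labeled, final) in 100 mM sodium acetate pH 7 was mixed with compound and 20 uM heparin and incubated 6 hr at 37 C.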
G9a inh = G9a (human) methyltransferase inhibition; 8.8% of 350,000 active; Q96KQ7; G9a H3K9 monomethylation, AlphaScreen, 2 h; Potency, µM (series often up to 102 µM), for the others: at the highest dose activity, negative = inhibition, most hits filed as inhibitors; also: potency is read from the fitted curve at half-maximal effect; nearly all actives have a fitted effect of over 75% in size
Target sequence (Q96KQ7 913-1193 limits assumed): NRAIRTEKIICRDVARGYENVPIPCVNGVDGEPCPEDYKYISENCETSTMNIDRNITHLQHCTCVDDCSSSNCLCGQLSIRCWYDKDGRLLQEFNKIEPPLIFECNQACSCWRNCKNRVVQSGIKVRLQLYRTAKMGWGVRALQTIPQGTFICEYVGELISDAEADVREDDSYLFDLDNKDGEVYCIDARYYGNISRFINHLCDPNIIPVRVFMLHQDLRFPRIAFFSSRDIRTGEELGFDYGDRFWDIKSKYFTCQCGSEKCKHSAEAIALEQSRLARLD
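AlphaScreen detection with an anti-monomethyl H3K9 antibody quantified product after a 2 h room-temperature reaction containing 500 nM biotinylated H3K9 peptide, 20 µM SAM and 20 nM enzyme, which had been preincubated 15 min with compound.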
Tau fibril FP = blocks human tau fibril formation measured by polarization; 0.39% of 280,000 active; K18 P301L tau heparin fibrillization, Alexa594 FP, 6 h; AID 1468; P10636; Potency, µM (doses to about 57.7 µM), without a hit: at the top dose activity, negative = inhibition, most hits filed as inhibitors; also: potency is read from the fitted curve at half-maximal effect; nearly all actives have a fitted effect of over 55% in size
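Read-out: fluorescence polarization of Alexa 594-labeled tau (0.24 uM), 555 nm excitation, 632 nm emission. Mixtures held 15 uM unlabeled K18 P301L, compound and 20 uM heparin, pH 7 acetate buffer, incubated 6 hr at 37 C.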
Numbers without * were called inactive; ? = inconclusive; · = no result given; [ ] = dose if it differs, or a comment. Unless noted, calls follow the shape of the dose curve; as a rule, active = well fitted curve in the direction sought with a large enough effect; inconclusive = small, poorly fitted or top-dose-only effect, or another doubt; inactive = no such curve, though single readings can be large; an effect the other way counts as inactive or inconclusive. Unless noted, % is scaled to controls: 0 for no effect and ±100 for the full control effect.

SMILES	Tau ThT inhib	FBPA coupling cs	Sfp PPTase inh	Tau fluor cs	G9a inh	Tau fibril FP
Cc1sc2nc(CSC(C)C(=O)Nc3ccc(Cl)cn3)[nH]c(=O)c2c1C (centres undefined)	·	·	·	·	-8%[12.7 µM]	·
CCOC1=C/C(=C/c2c(N)n3nc(S(=O)(=O)CC)sc3nc2=O)C=CC1=O	?	6	-6%	-2%	35µM*	11%
COc1ccc(CNCCNC(=O)c2cccs2)cc1OC	-8%	5	-8%	-3%	11µM*	-3%
CN(C)CCCN(Cc1ccccc1)C(=S)Nc1cccc(C(F)(F)F)c1	-9%	1	-12%	-10%	71µM*	0%
CCCCCCCCCCCCCCCCOC[C@H](COP(=O)([O-])OCC[N+](C)(C)C)OC(=O)NC	-1%	0	-5%	9%	-18%[59 µM]	6%
Cc1cc(C)n2nc(SCc3nnc(-c4cccs4)o3)nc2n1	-2%	2	19%	0%	6%	8%
CC(=O)N1CCc2cc(S(=O)(=O)CCC(=O)N3CCN(c4ccccn4)CC3)ccc21	5%	4	10%	5%	-6%[59 µM]	3%
CC(=O)C1=C(C)NC2(O)c3ccccc3C(=O)C12O (centres undefined)	11%	-20	-1%	4%	-25%	11%
CC(=O)OCC1OC(C#CC2=CCCCC2)C=CC1OC(C)=O (centres undefined)	?	6	-2%	-10%[11.6 µM]	·	-19%[11.6 µM]
CC(C)(C)C1CCc2c(sc(NC(=O)c3ccco3)c2C(N)=O)C1 (centres undefined)	0%	-1	0%	3%	5%[59 µM]	-2%
CCC1CC=CC2C1C(=O)N(Cc1ccccc1)C2c1ccc2ccccc2c1 (centres undefined)	·	1	2%	·	·	·
CN(C)S(=O)(=O)c1ccc(NC(=O)CSc2nnnn2C)cc1	·	2	?	24%	32µM*	6%
CCOc1ccc(C(=O)NCC(c2ccc3c(c2)OCO3)N2CCOCC2)cc1 (centres undefined)	-1%	·	·	0%	8%[59 µM]	-1%
O=[N+]([O-])c1ccc(Nc2nc(N/N=C/c3cccc(F)c3)nc(N3CCCC3)n2)cc1	?	2	8%	?	-13%	-13%
C=CCSc1nnc(-c2cnn(-c3ccccc3)c2-n2cccc2)n1C	-9%	4	-9%	-4%	-3%[12.7 µM]	-2%
Cc1nnc(NC(=O)CSc2cn(CCNC(=O)c3ccccc3)c3ccccc23)s1	?	-1	-19%	-28%	28µM*	-9%
O=S1(=O)c2cccc3cccc(c23)N1Cc1nnc(-c2ccccc2Br)o1	-17%	-6	1%	?	56µM*	2%
O=C(/C=C/c1ccc(O)cc1)c1ccc(O)cc1O	10µM*	-1	-10%	?	10%[59 µM]	8%
COc1ccc(/C=C/C(=O)c2ccc(OC)cc2OC)cc1	?	-1	-7%	-20%	5%[12.7 µM]	10%
Cc1cc(NS(=O)(=O)c2ccc(NC(=S)NC(=O)c3cccnc3)cc2)no1	3%	7	-5%	3%	45µM*	1%
Cc1nn(-c2ccccc2)c2c1N(CCCC(=O)NCc1ccc(N(C)C)cc1)C(=O)CS2	?	·	·	-16%	?	8%
Cc1ccc(N(CC(=O)NCc2ccco2)C(=O)CCC(=O)Nc2nccs2)c(C)c1	·	-2	18%	·	71µM*	·
O=C(NCC1COc2ccccc2O1)c1c[nH]c2ccc(S(=O)(=O)N3CCOCC3)cc2c1=O (centres undefined)	-10%	0	16%	-6%	?	3%
Cc1c(NC(=S)Nc2cccc(Cl)c2)c(=O)n(-c2ccccc2)n1C	-3%	3	-2%	-3%	-26%	-2%
CSc1ccc(N=Nc2c(C)[nH]n(C)c2=O)cc1	8.9µM*	1	-4%	-8%	11µM*	-2%
CCOC(=O)CSc1c(-c2cccs2)[nH]c2ccccc12	?	-8	15%	8.9µM*[quencher]	13%	?
CC(=O)N(c1ccccc1C)C1CCCC1	-5%	1	8%	0%	4%	-2%
CC(c1ccccc1)n1c(Cn2ncc3ccccc3c2=O)n[nH]c1=S (centres undefined)	1%	5	-2%	3%	3.5µM*	2%
Cc1ccccc1C(=O)Nc1ccc(-c2nc3ccc(C(=O)c4ccccc4)cc3[nH]2)cc1	-5%	-1	16%	?	41%[12.7 µM]	28µM*
CSC(SC)=C(C#N)C(=O)c1ccccc1	20µM*	-3	7.9µM*	-19%	50µM*	14µM*
